Assay results as given in PubChem BioAssay AID485 (The Scripps Research Institute Molecular Screening Center, 2006).
Screen size: about 170,000 compounds; about 460 (0.27%) were called active. Many of the other results were omitted from the sample, so actives are more common in it than they were. Values without a mark were called inactive.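 The calls were made as follows: active = inhibition above the plate cutoff, the mean inhibition of test wells on that plate plus 3 SD (cut at about 28% in these data); inactive = the rest.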

The molecules below were run against Sphingosine 1-phosphate receptor 3 (Homo sapiens) (UniProt Q99500) (assay: S1P3 receptor antagonists, primary screen, cell-based (AID 485;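 also: cells challenged with S1P at its EC80 of 0.8 µM; blue over green emission ratio from cleaved BLA substrate after 4 h stimulation; 0% = S1P-stimulated wells and 100% = unstimulated DMSO-only wells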)). Details: CHO S1P3 NFAT-BLA reporter, FRET fluorescence, antagonist mode; at 4.98 µM; active compounds read high.
Sphingosine 1-phosphate receptor 3 (Homo sapiens), sequence (Q99500 whole entry, looked up): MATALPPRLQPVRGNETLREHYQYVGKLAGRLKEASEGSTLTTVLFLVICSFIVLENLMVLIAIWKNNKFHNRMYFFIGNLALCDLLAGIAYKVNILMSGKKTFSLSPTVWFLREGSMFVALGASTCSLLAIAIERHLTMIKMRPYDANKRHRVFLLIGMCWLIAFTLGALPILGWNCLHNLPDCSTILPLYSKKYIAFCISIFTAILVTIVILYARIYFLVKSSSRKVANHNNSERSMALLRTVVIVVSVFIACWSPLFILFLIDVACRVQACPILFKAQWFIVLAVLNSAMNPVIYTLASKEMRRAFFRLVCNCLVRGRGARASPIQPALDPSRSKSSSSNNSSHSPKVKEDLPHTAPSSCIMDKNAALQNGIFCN
With OC1CCCN(c2ncnc3c2nnn3Cc2c(F)cccc2Cl)C1 (centres undefined) the inhibition was -7.85%. For CN1C=CC=C/C1=C1\SC(=S)N(Cc2ccccc2)C1=O, the inhibition was -8.73%. Work on COCCn1c(SCC(=O)c2[nH]c(C)c(C(C)=O)c2C)nc2ccccc2c1=O yielded an inhibition of -13.7%. For O=C(Nc1ccccc1Cl)/C(Cl)=C(\Cl)S(=O)c1ccccc1 (centres undefined), the inhibition was 40.8% (active). CS(=O)(=O)c1ccc2nc(NC(=O)c3ccc(N4CCCC4=O)cc3)sc2c1 was tested, and the inhibition was -4.82%. Molecule COc1cccc(OC)c1C(=O)NC(=S)NCc1ccco1 has an inhibition of -6.79%. COc1cc2c(cc1O)[C@H](Cc1ccc(Oc3cc(C[C@@H]4NCCc5cc(OC)c(O)cc54)ccc3O)cc1)NCC2 gave an inhibition of -12.9%. In the case of Cn1cccc1-c1nc2ccccc2n1C, the inhibition is reported as -6.38%. Work on CC(CNS(=O)(=O)c1ccc(Br)cc1)CN(C)C (centres undefined) yielded an inhibition of -2.53%. Cc1cccc(C)c1N1CCN(S(=O)(=O)N2CCCCC2)CC1 was tested, and the inhibition was -28.1%. CCN(CC)c1ccc2c(Nc3ccccc3)c(C=O)c(=O)oc2c1 showed an inhibition of 6.07%. CCOC(=O)c1oc2c(CN3CCN(CCO)CC3)c(O)c(CC)cc2c(=O)c1-c1nc2ccccc2s1 was tested, and the inhibition was -10.5%. Work on O=C(NCCc1c[nH]c2ccccc12)C(=O)NCC1CCCO1 (centres undefined) yielded an inhibition of -20.2%. For COc1ccc(NC(=S)NCCNC(C)=O)cc1, the inhibition was 12.8%. Work on C[C@@H](NC(=O)OC(C)(C)C)c1nnc(S(=O)(=O)Cc2ccccc2)o1 yielded an inhibition of -3.71%. Work on CCc1ccc(S(=O)(=O)NCC(O)COc2ccc(OC)cc2)cc1 (centres undefined) yielded an inhibition of 11.9%. In the case of CCC(CC)c1nnc(NC(=O)c2nn(C)c(=O)c3ccccc23)s1, the inhibition is reported as -16.1%. Work on CCOC(=O)C1=C(C)NC(=O)NC1c1ccccc1 (centres undefined) yielded an inhibition of -9.13%. O=C(Cn1cnc2cc([N+](=O)[O-])ccc2c1=O)NC(=O)NCc1ccccc1 was tested, and the inhibition was -4.47%. With CC(C)Cc1nnc(NC(=O)CCC(=O)Nc2ccc3cn[nH]c3c2)s1 the inhibition was -0.32%. With COc1ccc(N=C(C)c2sc3ccccc3c2O)cc1 the inhibition was 6.44%. COc1cc(OC)cc(/C(N)=N/O)c1 showed an inhibition of 9.29%. CCN(CC)CCN(C(=O)c1ccc(N2C(=O)CCC2=O)cc1)c1nc2cc3c(cc2s1)OCO3 gave an inhibition of -4.37%. Cc1cc(/C=N/NC(=O)c2cccnc2)c(C)n1CC(C)C showed an inhibition of 4.4%. CCCN(CCC)CC(O)COc1ccccc1C(=O)Nc1ccccc1 (centres undefined) gave an inhibition of -9.63%. CCOC(=O)CC1C(=O)NCCN1C(=O)COc1ccc(Br)cc1C (centres undefined) gave an inhibition of -25.1%. With Cc1nc(CNS(=O)(=O)c2cc([N+](=O)[O-])ccc2C)cs1 the inhibition was 10.3%. O=C(Nc1ccccc1Cl)c1ccc2nsnc2c1 was tested, and the inhibition was 0.3%. C=CCSc1nnc(NC(=O)c2ccc(NC(C)=O)cc2)s1 showed an inhibition of -1.45%. In the case of CCOC(=O)C1=C(C)N=C2c3ccccc3C(=O)C2C1c1ccc(Br)cc1 (centres undefined), the inhibition is reported as 60% (active). In the case of CC(=O)NC(=S)NNC(=O)c1ccc(Br)cc1, the inhibition is reported as -11.1%. For CCOC(=O)c1c(N)sc2c1CCCC2=O, the inhibition was 8.9%. Molecule CC(=O)Nc1ccc(C(=O)/C=C/c2ccc[nH]2)cc1 has an inhibition of 0.84%. C/C(CC(=O)Nc1cccc(C(F)(F)F)c1)=N\NC(=O)C(=O)NCC(C)C gave an inhibition of -5.61%. Work on COc1ccc(NC(=O)CN2C(=O)CSC2=O)cc1 yielded an inhibition of 4.71%. O=[N+]([O-])c1cccc(/C([O-])=C(/C(=S)Nc2ccccc2F)[n+]2ccccc2)c1 gave an inhibition of -11.5%. CCCCC(=O)NCc1ccc(F)cc1 was tested, and the inhibition was 6.82%. Work on CCC(=O)/C=C1\Sc2ccccc2N1CC yielded an inhibition of 1.3%. With CC(NCc1ccccc1OC1CCCC1)c1ccccc1 (centres undefined) the inhibition was 3.22%. In the case of CC(C)CNC(=O)C(=O)NCc1ccccc1, the inhibition is reported as 1.01%. Work on Nc1ccccc1Sc1cc(Cl)nnc1Cl yielded an inhibition of 1.23%. COc1ccc(-n2cc(CN(C)Cc3n[nH]c(=O)[nH]3)c(-c3cccc(F)c3)n2)cc1 was tested, and the inhibition was 0.22%. With O=S1(=O)CC/C(=N\Nc2ccc(F)cc2)c2ccsc21 the inhibition was 3.45%. With CCOC(=O)C1=NOC(Cn2cc(C(C)=O)c(=O)[nH]c2=O)C1 (centres undefined) the inhibition was -0.07%. CCCCCC1CCC(c2nnc(SCC(C)=O)o2)CC1 (centres undefined) showed an inhibition of -22.3%. O=C(CCCl)Nc1ccc(S(=O)(=O)NCc2ccco2)cc1 gave an inhibition of -8.65%. COc1ccccc1C1CCN(C(=S)Nc2ccc(Br)cc2)CC1 gave an inhibition of 7.17%. For CC1=NNC(=O)C1CC(=O)N/N=C/c1ccncc1 (centres undefined), the inhibition was -24.4%. Cc1c(NC(=O)C(=O)N/N=C/c2cccs2)c(=O)n(-c2ccccc2)n1C was tested, and the inhibition was -2.98%. COCCCNC(=O)Cn1c(=O)n(Cc2ccccc2Cl)c(=O)c2cc(OC)c(OC)cc21 was tested, and the inhibition was -15.6%. Cc1c(NC(=O)CSc2nnnn2-c2ccc(C(=O)O)cc2)c(=O)n(-c2ccccc2)n1C was tested, and the inhibition was 7.84%. CCc1ccc(Nc2nnc(SCC(=O)c3ccc4c(c3)NC(=O)CO4)s2)cc1 was tested, and the inhibition was -5.18%. For CCC(=O)NC(=Nc1nc2ccccc2s1)NC(=O)CC, the inhibition was 84.7% (active). COc1ccc(-n2ncc3c(N4CCc5ccccc54)ncnc32)cc1 was tested, and the inhibition was 13.4%. With CCN(CC(=O)Nc1cccc(S(N)(=O)=O)c1)Cc1nc2ccccc2c(=O)[nH]1 the inhibition was 19.8%. Work on COC(=O)CSc1nccc(-c2cccs2)n1 yielded an inhibition of -15.2%. Work on Nc1nc(SC23CC4CC(CC(C4)C2)C3)ns1 yielded an inhibition of -0.08%. For COc1ccc(C)cc1NC(=O)C(OC(=O)c1cccc(S(=O)(=O)N(C)c2ccccc2)c1)c1ccccc1 (centres undefined), the inhibition was -3.14%. CCOc1cc(NS(=O)(=O)c2ccc(OC)cc2)c(OCC)cc1NC(C)=O gave an inhibition of -10.8%. For CC(=O)NC(CC(=O)Nc1nccs1)c1ccccc1 (centres undefined), the inhibition was -11.7%. With O=C(N/N=C/c1coc2ccccc2c1=O)c1cc2ccccc2o1 the inhibition was 30.4% (active). O=S(=O)([N-]c1nc2ccccc2nc1-[n+]1ccc(Cc2ccccc2)cc1)c1ccc(Br)s1 was tested, and the inhibition was 0.71%. In the case of COc1ccc(NC(=S)Nc2ccccc2Cl)cn1, the inhibition is reported as 4.46%. CNC(=O)Nc1cc(C(C)(C)C)no1 was tested, and the inhibition was 92.8% (active). For Nc1cc(C(F)(F)F)ccc1N1CCOCC1, the inhibition was 8.92%. Cc1cc(N/N=C/c2ccccc2F)c2ccccc2n1 showed an inhibition of -3.58%. COC(=O)N(NC(=O)C(O)(C(C)C)C(C)C)c1ccccc1 gave an inhibition of 11%. Cc1nn(-c2ccc([N+](=O)[O-])cc2)c(N)c1-c1ccccc1 showed an inhibition of -7.46%. Work on CC(NC(=O)C(=O)N/N=C/c1ccc(Cl)cc1)c1ccccc1 (centres undefined) yielded an inhibition of -3.11%. Cc1ccc(NC(=O)NNC(=O)c2sccc2-n2cccc2)cc1 showed an inhibition of 8.38%. Work on Cc1nc2ccccn2c1C(=O)NN=C1CCN(C)CC1 yielded an inhibition of 5.25%. With Cc1ccc(SCCN2C(=O)NC(C)(C)C2=O)cc1 the inhibition was -2.4%. In the case of O=C(c1cc(COc2c(F)cccc2F)on1)N1CCSCC1, the inhibition is reported as 10.4%. For CCN1/C(=C\c2ccc3ccccc3[n+]2CC)Sc2cc(C)ccc21, the inhibition was 31.2% (active). In the case of Cc1cc(C(C)(C)C)cc(S(=O)(=O)Nc2ccc(C(=O)O)cc2)c1C, the inhibition is reported as -12.2%. CCOC(=O)c1ccc(N=C2SC(C(=O)NC)CC(=O)N2CCc2ccccc2)cc1 (centres undefined) showed an inhibition of -0.92%. COc1ccc(C)cc1NC(=O)c1ccc(-c2ccc(C(C)=O)cc2)o1 showed an inhibition of -2.68%. In the case of CCOc1ccc(/C=C2\SC(=S)N(NC(=O)c3ccncc3)C2=O)cc1OC, the inhibition is reported as 6.85%. With CCn1c(-c2cccnc2Cl)nc2cc(C)c(C)cc21 the inhibition was -10.7%. With CSc1ccc(CN(C)CC(=O)NCc2ccc(F)cc2)cc1 the inhibition was 30.2% (active). With COc1ccc(N2CCN(C(=S)Nc3ccc(S(N)(=O)=O)cc3)CC2)cc1 the inhibition was 6.19%. O=C(O)CC12CC3CC(C1)CC(n1ncc(NCc4ccc(F)cc4)c(Cl)c1=O)(C3)C2 showed an inhibition of -16.8%. With O=C(Nc1ccc(N2CCN(C(=O)c3ccccc3)CC2)c(Cl)c1)c1ncn[nH]1 the inhibition was 7.3%. With CC(=O)c1c(C)[nH]c(C(=O)COC(=O)c2cccc(S(=O)(=O)N(C)c3ccccc3)c2)c1C the inhibition was 37.9% (active). With O=C(c1ccc(F)cc1)n1cc(C(=S)N2CCOCC2)c2ccccc21 the inhibition was 16.1%. With Cc1cc(=O)oc2cc(OCC(=O)Nc3nnc(C4CC4)s3)ccc12 the inhibition was 6.03%. In the case of C=CCOC(=O)C1=C(C)N=C2SCCC(=O)N2C1/C=C/c1ccccc1OC (centres undefined), the inhibition is reported as -1.87%. CCn1ccnc1CN1CCCC(C(=O)c2ccc3c4c(cccc24)CC3)C1 (centres undefined) gave an inhibition of -14.3%. O=C(CS(=O)(=O)Cc1ccccc1)NCC1CCCO1 (centres undefined) gave an inhibition of 9.8%. Work on CCOC(=O)N1CCN(c2c(NCCN3CCN(c4ccccc4F)CC3)c(=O)c2=O)CC1 yielded an inhibition of -1.55%. For CC1CCN(C(=S)c2cccc([N+](=O)[O-])c2)CC1, the inhibition was -0.25%. In the case of CN(c1ccccc1)S(=O)(=O)c1ccc(Cl)c(C(=O)OCC(N)=O)c1, the inhibition is reported as -15.6%. COc1cc(NS(=O)(=O)c2ccc(NC(=O)c3ccc(S(=O)(=O)N4CCCCC4)cc3)cc2)ncn1 was tested, and the inhibition was -13.9%. For COc1ccc(F)cc1S(=O)(=O)N1CCCCC1, the inhibition was 17.2%.
